# In PubChem BioAssay (NCI):
# About 79,000 compounds went through this panel and 15% of them were active in at least one assay; those are over-represented in the sample as a whole. Values without a mark were called inactive. The source made the active and inactive calls. Rule as the data show it: active = growth inhibition above about 70%; inactive = the rest.
# How the values were obtained:
# [1] = NCI Yeast Anticancer Drug Screen. Data for the rad52 strain (AID 147);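 also: 0% = growth of vehicle-treated control cultures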; details: S. cerevisiae rad52 mutant growth inhibition, active compounds read high
# Summary of the method: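 Compounds are applied to a genetically defined yeast strain lacking normal DNA damage repair, and inhibition of growth is expressed relative to cultures given vehicle only.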
# [2] = NCI Yeast Anticancer Drug Screen. Data for the rad50EPP+ strain (AID 151);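 also: 0% = growth of vehicle-treated control cultures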; details: S. cerevisiae rad50 mutant strain, active compounds read high
# Summary of the method: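 Compounds were applied to the rad50EPP+ yeast strain, which bears a defined DNA repair alteration, and growth inhibition was determined relative to vehicle-treated cultures.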
# [3] = NCI Yeast Anticancer Drug Screen. Data for the mgt1 strain (AID 153); details: S. cerevisiae mgt1 mutant growth inhibition, active compounds read high
# Summary of the method: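 Strain: mgt1 yeast, one of a set carrying defined DNA damage repair or cell cycle control alterations. Compound-treated growth compared with vehicle.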
# [4] = NCI Yeast Anticancer Drug Screen. Data for the rad50 strain (AID 155);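 also: 0% = growth of vehicle-only cultures of the same strain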; details: S. cerevisiae rad50 strain growth inhibition, active compounds read high
# Summary of the method: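 Genetically altered yeast (DNA repair pathway); compound treatment; growth inhibition vs vehicle ctrl.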
# [5] = NCI Yeast Anticancer Drug Screen. Data for the mec2-1 strain (AID 157); details: S. cerevisiae mec2-1 strain, active compounds read high
# Summary of the method: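 Strain: mec2-1 (DNA repair/cell cycle alteration). Compound exposure, then growth measured; inhibition expressed relative to vehicle.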
# [6] = NCI Yeast Anticancer Drug Screen. Data for the rad14 strain (AID 159);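 also: 0% = growth of vehicle-treated control cultures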; details: S. cerevisiae rad14 strain growth inhibition, active compounds read high
# Summary of the method: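 Test compounds were applied to a repair-deficient yeast strain. Its growth was then compared with that of cultures given vehicle alone, and inhibition was expressed relative to those controls.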
# [7] = NCI Yeast Anticancer Drug Screen. Data for the sgs1 mgt1 strain (AID 161);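 also: 0% = growth of cultures given vehicle only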; details: S. cerevisiae sgs1 mgt1 strain, active compounds read high
# Summary of the method: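 Test agents were incubated with a DNA-repair-mutant yeast strain. Growth was then read and compared against vehicle-treated controls.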
# [8] = NCI Yeast Anticancer Drug Screen. Data for the CLN2oe strain (AID 163);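 also: 0% = growth of vehicle-only control cultures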; details: S. cerevisiae CLN2oe strain, active compounds read high
# Summary of the method: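 Growth of a genetically modified yeast strain is measured after compound exposure and compared with cultures given vehicle alone.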
# [9] = NCI Yeast Anticancer Drug Screen. Data for the cln2 rad14 strain (AID 165);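 also: 0% = growth equal to vehicle treated cultures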; details: S. cerevisiae cln2 rad14 strain, active compounds read high
# Summary of the method: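 Compounds are applied to the cln2 rad14 yeast strain, and growth is then compared with that of vehicle-treated cultures to give inhibition.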
# [10] = NCI Yeast Anticancer Drug Screen. Data for the bub3 strain (AID 167); details: S. cerevisiae bub3 mutant strain, active compounds read high
# Summary of the method: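 Yeast carrying a defined mutation is treated with each compound, and growth is compared with that of vehicle-exposed cells to give inhibition.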
# [11] = NCI Yeast Anticancer Drug Screen. Data for the wt2 strain (AID 169);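 also: 0% = growth of vehicle-treated yeast cultures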; details: S. cerevisiae wt2 strain growth inhibition, active compounds read high
# Summary of the method: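 This strain belongs to a panel of yeast strains with defined genetic alterations in DNA damage repair or cell cycle control. Compounds are applied, and growth inhibition is measured against vehicle-treated cultures.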
# [12] = NCI Yeast Anticancer Drug Screen. Data for the mlh1 strain (AID 171);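 also: 0% = growth of vehicle-treated control cultures of the same strain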; details: S. cerevisiae mlh1 strain growth inhibition, active compounds read high
# Summary of the method: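 Growth of the mutant yeast strain after compound exposure, expressed as inhibition relative to vehicle-only controls.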
# [13] = NCI Yeast Anticancer Drug Screen. Data for the sgs1 strain (AID 173);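 also: 0% = growth of vehicle-only control cultures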; details: S. cerevisiae sgs1 mutant, active compounds read high
# Summary of the method: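 Growth of a yeast strain bearing a defined genetic alteration is measured after compound treatment. Inhibition is expressed relative to vehicle-only controls.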
# [14] = NCI Yeast Anticancer Drug Screen. Data for the mlh1 rad18 strain (AID 175); details: S. cerevisiae mlh1 rad18 strain growth inhibition, active compounds read high
# Summary of the method: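 Read-out is yeast growth inhibition, calculated against vehicle-only controls. The compound was applied to a strain engineered with DNA damage repair alterations.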
# [15] = NCI Yeast Anticancer Drug Screen. Data for the rad18 strain (AID 177); details: S. cerevisiae rad18 mutant growth inhibition, active compounds read high
# Summary of the method: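 Growth of the mutant yeast strain after compound exposure, normalised to vehicle-only cultures.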
# [16] = NCI Yeast Anticancer Drug Screen. Data for the wt1 strain (AID 149);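 also: 0% = growth of vehicle-treated wt1 cultures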; details: S. cerevisiae wt1 strain (SPY 50644) growth inhibition, active compounds read high
# Summary of the method: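 wt1 yeast, compound-treated; % growth inhibition vs vehicle control.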
# [17] = at 5.0 µM (retest, dose inferred, filed as 0.5)
# [18] = at 50.0 µM (retest, dose inferred, filed as 5.0)
smiles,measurement,setting,value
O=[n+]1c2ccc(Cl)cc2n([O-])c2ccc(Cl)cc21,growth inhibition,[1]; at 1.2 µM,5%
same,growth inhibition,[1]; at 3.7 µM,12%
same,growth inhibition,[1]; at 11.0 µM,23%
same,growth inhibition,[1]; at 33.0 µM,44%
same,growth inhibition,[1]; at 100.0 µM,57%
same,growth inhibition,[2]; at 1.2 µM,9%
same,growth inhibition,[2]; at 3.7 µM,18%
same,growth inhibition,[2]; at 11.0 µM,35%
same,growth inhibition,[2]; at 33.0 µM,57%
same,growth inhibition,[2]; at 100.0 µM,74% (active)
same,growth inhibition,[3]; at 1.2 µM,-3%
same,growth inhibition,[3]; at 3.7 µM,-1%
same,growth inhibition,[3]; at 11.0 µM,2%
same,growth inhibition,[3]; at 33.0 µM,5%
same,growth inhibition,[3]; at 100.0 µM,10%
same,growth inhibition,[4]; at 1.2 µM,9%
same,growth inhibition,[4]; at 3.7 µM,19%
same,growth inhibition,[4]; [17],-9%
same,growth inhibition,[4]; at 11.0 µM,39%
same,growth inhibition,[4]; at 33.0 µM,61%
same,growth inhibition,[4]; [18],47%
same,growth inhibition,[4]; at 50.0 µM,-5.4%
same,growth inhibition,[4]; at 100.0 µM,81% (active)
same,growth inhibition,[5]; at 1.2 µM,-1%
same,growth inhibition,[5]; at 3.7 µM,0%
same,growth inhibition,[5]; [17],1%
same,growth inhibition,[5]; at 11.0 µM,2%
same,growth inhibition,[5]; at 33.0 µM,9%
same,growth inhibition,[5]; [18],-5%
same,growth inhibition,[5]; at 50.0 µM,-1%
same,growth inhibition,[5]; at 100.0 µM,15%
same,growth inhibition,[6]; at 1.2 µM,0%
same,growth inhibition,[6]; at 3.7 µM,2%
same,growth inhibition,[6]; at 11.0 µM,4%
same,growth inhibition,[6]; at 33.0 µM,6%
same,growth inhibition,[6]; at 100.0 µM,10%
same,growth inhibition,[7]; [17],-4%
same,growth inhibition,[7]; [18],20%
same,growth inhibition,[7]; at 50.0 µM,13.3%
same,growth inhibition,[8]; at 1.2 µM,-1%
same,growth inhibition,[8]; at 3.7 µM,0%
same,growth inhibition,[8]; at 11.0 µM,0%
same,growth inhibition,[8]; at 33.0 µM,-1%
same,growth inhibition,[8]; at 100.0 µM,-1%
same,growth inhibition,[9]; [17],-10%
same,growth inhibition,[9]; [18],-13%
same,growth inhibition,[9]; at 50.0 µM,-74.2%
same,growth inhibition,[10]; at 1.2 µM,-1%
same,growth inhibition,[10]; at 3.7 µM,0%
same,growth inhibition,[10]; [17],11%
same,growth inhibition,[10]; at 11.0 µM,2%
same,growth inhibition,[10]; at 33.0 µM,9%
same,growth inhibition,[10]; [18],22%
same,growth inhibition,[10]; at 50.0 µM,-7.55%
same,growth inhibition,[10]; at 100.0 µM,14%
same,growth inhibition,[11]; at 1.2 µM,-5%
same,growth inhibition,[11]; at 3.7 µM,-8%
same,growth inhibition,[11]; at 11.0 µM,0%
same,growth inhibition,[11]; at 33.0 µM,-5%
same,growth inhibition,[11]; at 100.0 µM,10%
same,growth inhibition,[12]; at 1.2 µM,-1%
same,growth inhibition,[12]; at 3.7 µM,1%
same,growth inhibition,[12]; at 11.0 µM,0%
same,growth inhibition,[12]; at 33.0 µM,0%
same,growth inhibition,[12]; at 100.0 µM,5%
same,growth inhibition,[13]; at 1.2 µM,-6%
same,growth inhibition,[13]; at 3.7 µM,-27%
same,growth inhibition,[13]; at 11.0 µM,4%
same,growth inhibition,[13]; at 33.0 µM,21%
same,growth inhibition,[13]; at 100.0 µM,23%
same,growth inhibition,[14]; [17],11%
same,growth inhibition,[14]; [18],84% (active)
same,growth inhibition,[14]; at 50.0 µM,11.7%
same,growth inhibition,[15]; at 1.2 µM,4%
same,growth inhibition,[15]; at 3.7 µM,12%
same,growth inhibition,[15]; at 11.0 µM,25%
same,growth inhibition,[15]; at 33.0 µM,37%
same,growth inhibition,[15]; at 100.0 µM,63%
CCC/C(Cl)=N\OC(=O)Nc1cccc(C(F)(F)F)c1,growth inhibition,[1]; at 1.2 µM,9%
same,growth inhibition,[1]; at 3.7 µM,10%
same,growth inhibition,[1]; at 11.0 µM,10%
same,growth inhibition,[1]; at 33.0 µM,19%
same,growth inhibition,[1]; at 100.0 µM,21%
same,growth inhibition,[16]; at 1.2 µM,1%
same,growth inhibition,[16]; at 3.7 µM,2%
same,growth inhibition,[16]; at 11.0 µM,0%
same,growth inhibition,[16]; at 33.0 µM,2%
same,growth inhibition,[16]; at 100.0 µM,5%
same,growth inhibition,[3]; at 1.2 µM,7%
same,growth inhibition,[3]; at 3.7 µM,37%
same,growth inhibition,[3]; at 11.0 µM,68%
same,growth inhibition,[3]; at 33.0 µM,78% (active)
same,growth inhibition,[3]; at 100.0 µM,66%
same,growth inhibition,[4]; at 1.2 µM,12%
same,growth inhibition,[4]; at 3.7 µM,14%
same,growth inhibition,[4]; [17],-15%
same,growth inhibition,[4]; at 11.0 µM,13%
same,growth inhibition,[4]; at 33.0 µM,25%
same,growth inhibition,[4]; [18],99% (active)
same,growth inhibition,[4]; at 50.0 µM,87.1% (active)
same,growth inhibition,[4]; at 100.0 µM,26%
same,growth inhibition,[5]; at 1.2 µM,15%
same,growth inhibition,[5]; at 3.7 µM,18%
same,growth inhibition,[5]; [17],16%
same,growth inhibition,[5]; at 11.0 µM,19%
same,growth inhibition,[5]; at 33.0 µM,20%
same,growth inhibition,[5]; [18],98% (active)
same,growth inhibition,[5]; at 50.0 µM,91.8% (active)
same,growth inhibition,[5]; at 100.0 µM,23%
same,growth inhibition,[7]; [17],6%
same,growth inhibition,[7]; [18],99% (active)
same,growth inhibition,[7]; at 50.0 µM,85.8% (active)
same,growth inhibition,[9]; [17],56%
same,growth inhibition,[9]; [18],98% (active)
same,growth inhibition,[9]; at 50.0 µM,89.7% (active)
same,growth inhibition,[10]; at 1.2 µM,34%
same,growth inhibition,[10]; at 3.7 µM,44%
same,growth inhibition,[10]; [17],9%
same,growth inhibition,[10]; at 11.0 µM,51%
same,growth inhibition,[10]; at 33.0 µM,47%
same,growth inhibition,[10]; [18],98% (active)
same,growth inhibition,[10]; at 50.0 µM,87.7% (active)
same,growth inhibition,[10]; at 100.0 µM,46%
same,growth inhibition,[11]; at 1.2 µM,21%
same,growth inhibition,[11]; at 3.7 µM,38%
same,growth inhibition,[11]; at 11.0 µM,61%
same,growth inhibition,[11]; at 33.0 µM,83% (active)
same,growth inhibition,[11]; at 100.0 µM,77% (active)
same,growth inhibition,[12]; at 1.2 µM,3%
same,growth inhibition,[12]; at 3.7 µM,7%
same,growth inhibition,[12]; at 11.0 µM,16%
same,growth inhibition,[12]; at 33.0 µM,18%
same,growth inhibition,[12]; at 100.0 µM,17%
same,growth inhibition,[13]; at 1.2 µM,50%
same,growth inhibition,[13]; at 3.7 µM,62%
same,growth inhibition,[13]; at 11.0 µM,81% (active)
same,growth inhibition,[13]; at 33.0 µM,90% (active)
same,growth inhibition,[13]; at 100.0 µM,88% (active)
